Most compounds without a hit are left out; they make up all but 3.5% or so of the library.
TEAD-YAP inh: TEAD-YAP interaction inhibition. HEK-TIYL cells, TEAD-Gal4/YAP UAS-luciferase luminescence. inhibition, % at 9.12 µM. hit rate 1.4% among 640,000; in the data active means inhibition above about 32%;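 further: 0% = median of test compound wells and 100% = reference inhibitor wells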
FBW7 activator: human FBW7 E3 ligase activation, primary screen; AlphaScreen FBW7–phospho-cyclin E peptide binding, activator screen; AID 1259310; normalized activity (activation), % at 26.1 µM; Q969H0; hit rate 0.13% among 650,000; in the data active means normalized activity above about 1.9%;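 further: purified mutant Fbw7 with reduced substrate affinity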
MITF inh: human MITF inhibition, primary screen; O75030; AlphaScreen MITF homodimerization, bead proximity signal; inhibition, % at 2.6 µM; hit rate 0.91% among 650,000; AID 1259374; in the data active means inhibition above about 50%;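 further: 0% = vehicle wells with protein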
Target sequence (O75030 whole entry, looked up): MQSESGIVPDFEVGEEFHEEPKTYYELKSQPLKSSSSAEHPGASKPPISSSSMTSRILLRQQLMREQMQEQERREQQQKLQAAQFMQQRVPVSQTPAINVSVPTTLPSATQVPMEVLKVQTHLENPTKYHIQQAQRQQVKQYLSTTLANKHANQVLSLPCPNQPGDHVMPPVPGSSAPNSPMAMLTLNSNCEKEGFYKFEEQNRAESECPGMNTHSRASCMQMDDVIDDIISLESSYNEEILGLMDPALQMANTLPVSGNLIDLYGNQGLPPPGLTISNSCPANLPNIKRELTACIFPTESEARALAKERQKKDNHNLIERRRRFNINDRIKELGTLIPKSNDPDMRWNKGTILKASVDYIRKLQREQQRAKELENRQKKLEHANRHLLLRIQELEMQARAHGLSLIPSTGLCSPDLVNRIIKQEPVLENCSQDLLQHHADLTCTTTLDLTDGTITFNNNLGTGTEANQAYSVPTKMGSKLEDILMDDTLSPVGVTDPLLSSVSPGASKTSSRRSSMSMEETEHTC
GPR151 ag: activates the human receptor GPR151; hit rate 1% among 650,000; AID 1508602; PathHunter beta-arrestin GPR151 cells, luminescence; activation, % at 11.2 µM; Q8TDV0; in the data active means activation above about 4.9%;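 further: 0% = median of compound wells and 100% = cells with positive control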
* = called active by the depositor.

SMILES	TEAD-YAP inh	FBW7 activator	MITF inh	GPR151 ag
CCCC(=O)NC(c1ccco1)c1c(O)ccc2ccccc12 (stereo unspecified)	1	0	11	-1
CC(C)CC1c2[nH]c3ccccc3c2CCN1C(=O)Cn1cncn1 (stereo unspecified)	-6	0	-2	-1
CC1CCCC(N2C(=O)C3C(C(=O)Nc4ccc(Cl)cc4)C4C=CC3(O4)C2C(=O)NC2CCCCC2)C1C (stereo unspecified)	8	1	8	-1
COc1ccc(C2Nc3ccccc3NC3=C2C(=O)CC(c2ccc(Cl)cc2)C3)cc1OC (stereo unspecified)	-1	0	3	2
COc1cc(Br)cc(/C=N/NC(=O)c2ccc(F)cc2)c1O	1	0	18	0
COc1ccc(C2C(C(=O)OC(C)C)=C(C)NC3=C2C(=O)CC(c2ccccc2)C3)cc1OC (stereo unspecified)	1	2	6	-1
O=c1c(O)c(-c2ccc(O)c(O)c2)oc2cc(O)ccc12	-24	0	23	-2
O=[N+]([O-])c1cccc(C(Nc2nccs2)c2ccc3cccnc3c2O)c1 (stereo unspecified)	38*	0	37	-1
O=C(Nc1cc(C(F)(F)F)ccc1Cl)C1C2CC3OC(=O)C1C3C2 (stereo unspecified)	-1	0	4	-2
Cc1ccc(OCc2nn3c(-c4ccc(F)cc4)nnc3s2)cc1	-8	0	-5	2
Cc1ccc(C2CC(c3ccc(F)cc3)=NN2c2ccccc2)o1 (stereo unspecified)	-2	1.9*	-22	0
c1ccc(C[n+]2ccc(-c3nc4ccccc4s3)cc2)cc1	0	0	-5	1
Cc1nc(C)c(CC(=O)Nc2nc3c(s2)CCCC3)s1	40*	0	4	0
NC(=O)c1sc2nc3c(c(-c4ccco4)c2c1N)CCCCC3	40*	0	-11	0
O=C(N/N=C/c1ccc(Br)s1)c1ccncc1	36*	0	-7	-8
CC(NS(=O)(=O)c1ccc(F)cc1)C(=O)NCCc1ccccc1 (stereo unspecified)	-21	0	-12	5
CCOc1ccc(N(C(C)C(=O)Nc2cc(C)ccc2OC)S(C)(=O)=O)cc1 (stereo unspecified)	47*	0	-12	0
Cc1ccnc(Nc2nc(-c3cccs3)cs2)c1	-30	0	26	-1
O=C1c2ccccc2C(=O)N1Cc1cc(Cl)c2cccnc2c1O	9	0	9	1
COc1ccc(CNC(=O)[C@@H](NC(N)=O)C(C)C)cc1OC	0	0	2	0
CCOc1ccc2nc(C)cc(Nc3cc(Cl)ccc3OC)c2c1	38*	0	0	0
Cc1ccccc1NC(=O)COc1ccc([N+](=O)[O-])cc1	8	0	-2	1
COCCN1C(=O)c2ccccc2C(C(=O)NCCC(C)C)C1c1c[nH]c2ccccc12 (stereo unspecified)	2	0	-6	2
COc1cc(Nc2nc(Nc3cc(OC)c(OC)c(OC)c3)c3ncn(Cc4ccc(C(F)(F)F)cc4)c3n2)cc(OC)c1OC	10	0	-6	-1
O=C(Nc1cc(C(=O)N2CC=C(c3ccccc3)CC2)ccc1N1CC2CC(C1)c1cccc(=O)n1C2)c1ccc(F)cc1 (stereo unspecified)	-3	0	19	-2
SMILES	TEAD-YAP inh	FBW7 activator	MITF inh	GPR151 ag
CC1CCN(C2CCN(Cc3cccc([N+](=O)[O-])c3)CC2)CC1	-7	0	18	0
CCCc1cc(=O)[nH]c2nnc(SCC(=O)Nc3cccc(OC)c3)n12	-3	0	7	-2
O=C(Nc1ccccc1)N1CCCCCC1	-6	0	-19	0
COc1cc(-c2cnc3ccc(N[C@H](CO)C(C)C)nn23)ccc1O	93*	0	-12	0
O=C1Nc2ccccc2/C1=N/n1c(-c2ccccc2)nc2ccccc2c1=O	32*	0	-3	0
O=[N+]([O-])c1cc(S(=O)(=O)N2CCOCC2)ccc1N/N=C/c1ccc(O)cc1O	14	0	11	-2
COc1ccc(-c2nsc3c(N4CCOCC4)ncnc23)cc1	82*	0	-22	0
COc1cc(Br)cc(/C=N\NC(=O)c2ccc(Br)cc2)c1O	12	0	21	0
O=C1CCCN1CCCNc1nc(NCCO)c2ncn(C3CCCCC3)c2n1	0	1.9*	14	0
O=C1C(NS(=O)(=O)c2ccccc2)=C([n+]2ccc3ccccc3c2)C(=O)c2ccccc21	-30	0	3	-1
CCN(CC)CCNC1=C(Cl)C(=O)c2ccccc2C1=O	46*	0	2	-2
COC(=O)c1ccc(N2CCOCC2)c(NS(=O)(=O)c2ccc(OC)cc2)c1	58*	0	7	-1
O=[N+]([O-])c1ccc(Cl)c(-n2cnnn2)c1	59*	0	8	1
Cc1sc(NC(=O)c2ccc(Cl)s2)c(C(N)=O)c1C	-61	0	-6	-1
O=C(NC(=S)Nc1ccc([N+](=O)[O-])cc1)c1cccs1	-2	0	-7	0
O=C(CSc1nc2ccccc2c(=O)n1CCC(=O)N1CCCCC1)NC1CCCCC1	-3	0	19	-1
CCc1ccc(-c2nc(CSCC(=O)N3CCN(c4ccccn4)CC3)c(C)o2)cc1	35*	-1	3	0
CC(=O)c1cccc(NC(=O)COc2ccc(C)cc2Br)c1	-41	0	5	-1
CNS(=O)(=O)c1ccccc1Nc1cc(Nc2cc(-c3cncnc3)nc(C)n2)ncc1C(F)(F)F	68*	0	3	2
N#CCSc1ccc2nnc(-c3ccncc3)n2n1	40*	0	3	-1
O=C(c1cccc(C(=O)N2CCN(Cc3ccccc3)CC2)c1)N1CCN(Cc2ccccc2)CC1	16	0	-4	-1
CCN(CC)C(=O)C1CCCN(c2nc(Nc3ccccc3)c3ncn(-c4ccsc4)c3n2)C1 (stereo unspecified)	33*	0	11	0
Cc1nc2ccccc2n1CC(O)COc1ccc(C(C)C)cc1 (stereo unspecified)	48*	0	-3	0
N=S(=NS(=O)(=O)c1ccccc1)(c1ccccc1)c1ccccc1	1	0	-11	-1
C=CCN(CC=C)C(=O)c1ccc([N+](=O)[O-])c(C)c1	-10	0	1	1
COc1ccc(NC(c2cccnc2)c2ccc3cccnc3c2O)cc1 (stereo unspecified)	1	-2	59*	0
COc1ccc(CC(=O)Nc2cc(Nc3ccccc3-c3ncccn3)c(C(F)(F)F)cn2)cc1	-4	0	-3	1
O=S(=O)(c1ccc(Cl)cc1)N1CCN(Cc2cccnc2)CC1	-2	0	4	-1
Cc1c(C(=O)Nc2ccc3c(c2)OCCO3)sc2ncnc(N3CCN(c4ccccc4)CC3)c12	-6	0	26	3
Cc1cc(Nc2ccc(N3CCOCC3)cc2)nc(N2CCc3ccccc3C2)n1	41*	0	19	2
